Compounds without any hit were thinned out: in the full panel of roughly 83,000, 20% have a hit.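 In brief: 96-well plates, 48 h treatment, single concentration, percent growth endpoint.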 Calls of active or inactive are those of the source. The calls were made as follows: active = growth percent below 10; inactive = the rest.
Legend:
Assay in all cases: NCI-60 one-dose screen, 48 h (100 = growth as untreated, 0 = no growth, -100 = all killed)
Details in all cases: 10 µM unless noted
T-47D breast = tested on: T-47D breast
BT-549 breast = tested on: BT-549 breast
MDA-MB-435 melanoma = tested on: MDA-MB-435 melanoma
SW-620 colon = tested on: SW-620 colon
MCF7 breast = tested on: MCF7 breast
HCT-116 colon = tested on: HCT-116 colon
HCC-2998 colon = tested on: HCC-2998 colon
KM12 colon = tested on: KM12 colon

Measured: growth

O=C(/C=C/C12c3ccccc3C(c3ccccc31)C1C(=O)NC(=O)C12)c1ccccc1 (centres undefined)
active: MCF7 breast 9.25% | KM12 colon 9.85%
inactive: T-47D breast 51.7% | BT-549 breast 23.6% | MDA-MB-435 melanoma 13.8% | SW-620 colon 19.1% | HCT-116 colon 14.3% | HCC-2998 colon 10.4%

CCC(C)NCc1ccccc1 (centres undefined)
inactive: T-47D breast 89.4% | BT-549 breast 95.2% | MDA-MB-435 melanoma 108% | SW-620 colon 101% | MCF7 breast 102% | HCT-116 colon 91.8% | HCC-2998 colon 102% | KM12 colon 100%

N=C(N)c1ccc(-c2ccc(/C=C/c3ccccc3)s2)cc1
active: MDA-MB-435 melanoma -34.9% | SW-620 colon -67.1% | MCF7 breast -74.2% | HCT-116 colon -79% | HCC-2998 colon -63.7% | KM12 colon -47.1%
inactive: T-47D breast 37.8% | BT-549 breast 93.9%

COc1cc(C2CC(c3ccc(Nc4nc(Nc5ccc(F)cc5)nc(Nc5ccc(Cl)cc5)n4)cc3)=NN2C(C)=O)cc(OC)c1OC (centres undefined)
inactive: T-47D breast 19% | BT-549 breast 13.4% | MDA-MB-435 melanoma 95.7% | SW-620 colon 87% | MCF7 breast 46.6% | HCT-116 colon 55.1% | HCC-2998 colon 89.3% | KM12 colon 71.2%

[2H]c1nc(Nc2ncc(F)c(-c3cc(F)c4nc(C)n(C(C)C)c4c3)n2)c([2H])c([2H])c1CN1CCN(C([2H])([2H])C([2H])([2H])[2H])CC1
inactive: T-47D breast 54.6% | BT-549 breast 51.3% | MDA-MB-435 melanoma 51.7% | SW-620 colon 43.5% | MCF7 breast 30.3% | HCT-116 colon 26.1% | HCC-2998 colon 82.4% | KM12 colon 40.5%

COc1ccc(OC)c(/C=C2\COc3ccc(O)cc3C2=O)c1
inactive: T-47D breast 96.7% | BT-549 breast 93.5% | MDA-MB-435 melanoma 29.1% | SW-620 colon 14.3% | MCF7 breast 19.7% | HCT-116 colon 66.9% | HCC-2998 colon 112% | KM12 colon 60.2%

Nc1nc(Nc2ccc(Cl)cc2)nn1S(=O)(=O)c1ccc(-c2ccc(F)cc2)cc1
inactive: T-47D breast 68.6% | BT-549 breast 108% | MDA-MB-435 melanoma 91% | SW-620 colon 95.5% | MCF7 breast 58.2% | HCT-116 colon 75.1% | HCC-2998 colon 82.9% | KM12 colon 61.2%

CCCCCCCC/C=C/CCCCCCCC1=NCC[N+]1(CCO)CCO
inactive: T-47D breast 90.5% | BT-549 breast 98.7% | MDA-MB-435 melanoma 65.1% | SW-620 colon 71.4% | MCF7 breast 66.5% | HCT-116 colon 59.8% | HCC-2998 colon 72% | KM12 colon 40.4%

CCCCCCCC/C=C\CCCCCCCC(=O)Oc1cccc2cccnc12
inactive: T-47D breast 54.6% | BT-549 breast 65.6% | MDA-MB-435 melanoma 82.9% | SW-620 colon 59.4% | MCF7 breast 89.4% | HCT-116 colon 32.2% | HCC-2998 colon 106% | KM12 colon 104%

Cc1[nH]c(-c2nc3ccccc3[nH]2)c(C)c1C(=O)N1CCc2sccc2C1
inactive: T-47D breast 72.9% | BT-549 breast 94.1% | MDA-MB-435 melanoma 94.9% | SW-620 colon 89% | MCF7 breast 90.2% | HCT-116 colon 92.6% | HCC-2998 colon 110% | KM12 colon 97.6%

CC(=O)OCCc1ccccc1
inactive: T-47D breast 66.7% | BT-549 breast 107% | MDA-MB-435 melanoma 104% | SW-620 colon 105% | MCF7 breast 103% | HCT-116 colon 94.7% | HCC-2998 colon 87% | KM12 colon 150%

CCCCNC(=O)NS(=O)(=O)c1ccc(N2N=C(c3ccc(C)cc3C)CC2c2ccc(N(C)C)cc2)cc1 (centres undefined)
inactive: T-47D breast 70.4% | BT-549 breast 45.6% | SW-620 colon 61.8% | MCF7 breast 37.4% | HCT-116 colon 39.3% | HCC-2998 colon 46.1% | KM12 colon 49.2%
active: MDA-MB-435 melanoma 9.98%

CCOC(=O)c1c(C)[nH]c(C(=O)CCC(=O)OC)c1C
inactive: T-47D breast 101% | BT-549 breast 84.5% | MDA-MB-435 melanoma 103% | SW-620 colon 108% | MCF7 breast 98% | HCT-116 colon 81% | HCC-2998 colon 99.2% | KM12 colon 103%

O=C1Nc2ccccc2/C1=N/N=C/c1ccc(OC2OC(CO)C(O)C(O)C2O)cc1 (centres undefined)
inactive: T-47D breast 105% | BT-549 breast 109% | MDA-MB-435 melanoma 106% | SW-620 colon 101% | MCF7 breast 103% | HCT-116 colon 107% | HCC-2998 colon 115% | KM12 colon 110%

C=C1C(=O)O[C@H]2[C@H]1CC/C(COC(=O)/C=C\C(=O)NCc1ccc(Cn3c(=O)sn(CCCC)c3=O)cc1)=C\CC[C@@]1(C)O[C@@H]21
active: T-47D breast -39% | BT-549 breast -73.3% | MDA-MB-435 melanoma -73.9% | SW-620 colon -45.5% | MCF7 breast -43% | HCT-116 colon -77.5% | HCC-2998 colon -80.3% | KM12 colon -59.7%

COc1ccc(-c2cc(-c3cc(OC)ccc3O)[nH]c(=O)c2C#N)cc1
inactive: T-47D breast 45.6% | BT-549 breast 22.1% | SW-620 colon 34.4% | MCF7 breast 46.4% | HCT-116 colon 33.6% | HCC-2998 colon 72.9% | KM12 colon 41.8%
active: MDA-MB-435 melanoma -0.171%

CCOc1cccnc1/C=N/NC(N)=S
inactive: T-47D breast 71.8% | BT-549 breast 51.6% | MDA-MB-435 melanoma 58.2% | SW-620 colon 40.8% | MCF7 breast 28.8% | HCT-116 colon 32.6% | HCC-2998 colon 52.7% | KM12 colon 36.2%

N[C@@H]1CCC[C@H]1NCCCCN1C(=O)c2cccc3cccc(c23)C1=O
inactive: T-47D breast 86.3% | BT-549 breast 78.9% | MDA-MB-435 melanoma 83.3% | SW-620 colon 38% | MCF7 breast 70% | HCT-116 colon 50.3% | HCC-2998 colon 60.1% | KM12 colon 63.5%

Cc1nc(Nc2ccc(N)cc2)c2ccccc2n1
inactive: T-47D breast 101% | BT-549 breast 104% | MDA-MB-435 melanoma 64.6% | SW-620 colon 99% | MCF7 breast 75.8% | HCT-116 colon 95.3% | HCC-2998 colon 104% | KM12 colon 98.3%

C=C1C(=O)O[C@H]2[C@H]1CC/C(COC(=O)/C=C\C(=O)NCc1ccc(Cn3c(=O)sn(-c4ccc(C#N)cc4)c3=O)cc1)=C\CC[C@@]1(C)O[C@@H]21
active: T-47D breast -59.9% | BT-549 breast -57.5% | MDA-MB-435 melanoma -79.6% | SW-620 colon -64% | MCF7 breast -51.8% | HCT-116 colon -55.7% | HCC-2998 colon -79.1% | KM12 colon -71.7%

O=C1/C(=C/c2ccccc2[N+](=O)[O-])COc2ccc(O)c(O)c21
inactive: T-47D breast 12.4% | BT-549 breast 21.3%
active: MDA-MB-435 melanoma -62.2% | SW-620 colon -38.7% | MCF7 breast 6.98% | HCT-116 colon -15.4% | HCC-2998 colon -46.5% | KM12 colon -3.65%

COC(=O)[C@]12CC[C@@H](C)[C@H](C)[C@@H]1C1=CC[C@@H]3[C@@]4(C)C(C=O)=C[C@@](C)(CO)C4=CC[C@@]3(C)[C@]1(C)CC2
inactive: T-47D breast 20.8% | BT-549 breast 27.7% | MDA-MB-435 melanoma 39.6% | SW-620 colon 27.9% | MCF7 breast 18.1% | HCC-2998 colon 16.1% | KM12 colon 21.6%
active: HCT-116 colon 6.65%

N#C/C(=C\c1ccc(Br)cc1)n1nnc2ccccc21
inactive: T-47D breast 24% | MCF7 breast 14.2%
active: BT-549 breast -1.46% | MDA-MB-435 melanoma -38.4% | SW-620 colon -19.9% | HCT-116 colon -44.2% | HCC-2998 colon -30.8% | KM12 colon 1.67%

Cc1[nH]c(-c2nc3ccccc3[nH]2)c(C)c1C(=O)N1CCOCC1
inactive: T-47D breast 99.1% | BT-549 breast 99% | MDA-MB-435 melanoma 99.7% | SW-620 colon 96.3% | MCF7 breast 93.3% | HCT-116 colon 101% | HCC-2998 colon 97.9% | KM12 colon 105%

COc1cc2oc3cc(C)oc(=O)c3c2cc1OC
inactive: T-47D breast 89.8% | BT-549 breast 109% | MDA-MB-435 melanoma 97.7% | SW-620 colon 103% | MCF7 breast 98% | HCT-116 colon 90.4% | HCC-2998 colon 92.4% | KM12 colon 105%

O=C1CSC(c2ccccc2Cl)N1c1nnc(Cn2cnnc2)o1 (centres undefined)
active: MDA-MB-435 melanoma -45.1% | MCF7 breast -8.09%
inactive: T-47D breast 33.3% | BT-549 breast 60.6% | SW-620 colon 39.4% | HCT-116 colon 13.3% | HCC-2998 colon 35.8% | KM12 colon 50.9%

Cc1cnc(Nc2ccc(N3CCN(C)CC3)cc2)nc1Nc1ccc(Cl)c(NS(=O)(=O)C(C)(C)C)c1
active: BT-549 breast -5.14% | SW-620 colon 1.76% | MCF7 breast 5.84% | HCT-116 colon 8.83% | HCC-2998 colon -48.1% | KM12 colon 8.8%
inactive: T-47D breast 39.8% | MDA-MB-435 melanoma 31.6%

O=C(NCOC(O)C(Cl)(Cl)Cl)NCOC(O)C(Cl)(Cl)Cl (centres undefined)
inactive: T-47D breast 89.5% | BT-549 breast 101% | MDA-MB-435 melanoma 107% | SW-620 colon 108% | MCF7 breast 89.6% | HCT-116 colon 99.9% | HCC-2998 colon 118% | KM12 colon 109%
